The values below come from the supplement of paper PMC7380943.

Counter-ions that a name gives are not always drawn.

Assay [1] deals with CLZ3 (HCA2 human fibroblast dual HR-NHEJ reporter). Nature of the assay: NHEJ repair efficiency (GFP+ cells) relative to control (log10 fold); higher = more non-homologous end joining. The note with it: 5 µM; doxycycline 0.5 ug/mL.
Assay [2] shares this test system. Kind of assay: HR repair efficiency (tdTomato+ cells) relative to control (log10 fold); higher = more homologous recombination. The note with it: 5 µM; doxycycline 0.5 ug/mL.
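Wherever HR repair efficiency (tdTomato+ cells) relative to control is given: compound given one day before doxycycline, which switches on I-SceI endonuclease expression to create double-strand breaks within the integrated reporter.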
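Wherever NHEJ repair efficiency (GFP+ cells) relative to control is given: compound given one day ahead of doxycycline, which switches on I-SceI endonuclease to cut the chromosomally integrated reporter and create DSBs.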

For the compound `COC(=O)C1=CO[C@@H](O[C@@H]2O[C@H](CO)[C@@H](O)[C@H](O)[C@H]2O)[C@@H]2C(CO)=CC[C@H]12` [Geniposide], the “NHEJ repair efficiency (log10)” value in assay [1] is -0.0355. Moreover, in assay [2], the “HR repair efficiency (log10)” value came out at 0.172.
On to `COc1c2c(cc3c1-c1c(cc4c(c1OC)OCO4)C[C@H](C)[C@H](C)C3)OCO2` [Schisandrin C], for which the “NHEJ repair efficiency (log10)” value in assay [1] is -0.137. In assay [2], the “HR repair efficiency (log10)” value came to 0.0438.
For `C[N+](C)(C)C[C@H](O)CC(=O)[O-]` [L-Carnitine], in that order: -0.0644 and 0.0663.
Regarding `O=C(O)CC(O)C(=O)O` (centres undefined) [Malic Acid], the “NHEJ repair efficiency (log10)” value in assay [1] was -0.069. Moreover, in assay [2], the “HR repair efficiency (log10)” value was -0.141.
On the same counts, the results for `O=c1c(O)c(-c2ccc(O)cc2O)oc2cc(O)cc(O)c12` [Morin] are 0.0612 and 0.0351.
On the same counts, the results for `O=C1OC2(c3ccccc3Oc3ccccc32)c2ccccc21` [Fluoran] are 0.0054 and 0.0374.
`Cc1ccc(C(C)C)c(O)c1` [Thymol]: the “NHEJ repair efficiency (log10)” value in assay [1] was found to be 0.108. In assay [2], the “HR repair efficiency (log10)” value came to 0.0691.
On to `COc1ccc2cc3[n+](cc2c1OC)CCc1cc2c(cc1-3)OCO2` [Berberine hydrochloride], for which, in assay [1], the “NHEJ repair efficiency (log10)” value is -0.127. Besides, the “HR repair efficiency (log10)” value in assay [2] was -0.283.
For `COc1ccc(-c2cc(=O)c3c(O)cc(O)cc3o2)cc1` [Acacetin], in that order: -0.203 and 0.0794.
For the compound `OC[C@H]1O[C@H](OC[C@H]2O[C@@H](O[C@@H]3OC=C[C@H]4[C@H](O)[C@@H]5O[C@]5(CO)[C@@H]34)[C@H](O)[C@@H](O)[C@@H]2O)[C@H](O)[C@@H](O)[C@H]1O` [Rehmannioside A], the “NHEJ repair efficiency (log10)” value in assay [1] was 0.0412. Besides, the “HR repair efficiency (log10)” value in assay [2] was -0.0566.
In the case of `O=c1ccc2ccccc2o1` [Coumarin], the “NHEJ repair efficiency (log10)” value in assay [1] was -0.104. For the same compound, in assay [2], the “HR repair efficiency (log10)” value stood at 0.0819.
On the same counts, the results for `COc1cc2ccc(=O)oc2c(O)c1O` [Fraxetin] are 0.113 and 0.272.
On the same counts, the results for `Cc1c(O)cc2c(c1O)C(=O)c1ccc(O)c(O)c1C2=O` [3-Hydroxymorindone] are -0.105 and 0.0716.
Consider `OC[C@H]1NC[C@H](O)[C@@H](O)[C@@H]1O` [1-Deoxynojirimycin], for which the “NHEJ repair efficiency (log10)” value in assay [1] is 0.0355. Also, the “HR repair efficiency (log10)” value in assay [2] is 0.0442.
For `O=C1c2c(O)cc(O)cc2OC(c2ccc(O)c(O)c2)C1O` (centres undefined) [Taxifolin], in assay [1], the “NHEJ repair efficiency (log10)” value is -0.132. Besides, the “HR repair efficiency (log10)” value in assay [2] is -0.0702.
Consider `O=C(/C=C/c1ccc(O)c(O)c1)O[C@@H]1C[C@](OC(=O)/C=C/c2ccc(O)c(O)c2)(C(=O)O)C[C@@H](O)[C@H]1O` [1,3-Di-O-Caffeoylquinic Acid], for which the “NHEJ repair efficiency (log10)” value in assay [1] was -0.263. The “HR repair efficiency (log10)” value in assay [2] was -0.0833.
On the same counts, the results for `COC(=O)C1=CO[C@@H](O)[C@@H]2C(CO)=CC[C@H]12` [Genipin] are -0.0273 and 0.00524.
For `CC(CCC(OC1OC(COC2OC(CO)C(O)C(O)C2O)C(O)C(O)C1OC1OC(CO)C(O)C(O)C1O)C(C)(C)O)C1CCC2(C)C3CC=C4C(CCC(OC5OC(COC6OC(CO)C(O)C(O)C6O)C(O)C(O)C5O)C4(C)C)C3(C)C(O)CC12C` (centres undefined) [Mogroside Ⅴ], in that order: -0.025 and 0.0038.
On the same counts, the results for `CC1(C)[C@@H](O[C@H]2O[C@H](C(=O)O)[C@@H](O)[C@H](O)[C@H]2O[C@@H]2O[C@H](C(=O)O)[C@@H](O)[C@H](O)[C@H]2O)CC[C@]2(C)[C@H]3C(=O)C=C4[C@@H]5C[C@@](C)(C(=O)O)CC[C@]5(C)CC[C@@]4(C)[C@]3(C)CC[C@@H]12` [Glycyrrhizic acid] are 0.142 and -0.0143.
`COc1c2ccoc2cc2oc(=O)ccc12` [Bergapten]: in assay [1], the “NHEJ repair efficiency (log10)” value is -0.153. In assay [2], the “HR repair efficiency (log10)” value stood at 0.125.
For `CCCCCCCCCCCCCCCCCC(=O)OC` [Methyl Stearate], in that order: -0.0143 and -0.0898.
For `CC(C)=CCC/C(C)=C/CC/C(C)=C/CC/C(C)=C/CC/C(C)=C/CC/C(C)=C/CC/C(C)=C/CC/C(C)=C/CC/C(C)=C/CO` [Solanesol], in that order: -0.0479 and -0.0545.
In the case of `C[C@H]1O[C@H](O[C@@H]2[C@@H](O)[C@H](OCCc3ccc(O)c(O)c3)O[C@H](CO[C@H]3OCC(O)(CO)[C@@H]3O)[C@H]2OC(=O)/C=C/c2ccc(O)c(O)c2)[C@@H](O)[C@@H](O)[C@@H]1O` (some centres undefined) [Forsythoside B], the “NHEJ repair efficiency (log10)” value in assay [1] worked out at 0.0465. The “HR repair efficiency (log10)” value in assay [2] stood at 0.076.
Take `COc1cc2c(cc1OC)-c1cc3ccc(OC)c(OC)c3c[n+]1CC2` [Palmatine hydrochloride]: in assay [1], the “NHEJ repair efficiency (log10)” value was 0.0374. For the same compound, in assay [2], the “HR repair efficiency (log10)” value was found to be 0.0612.
With `CC(CC(=O)C[C@@H](C)[C@H]1CC(=O)[C@@]2(C)C3=C(C(=O)[C@@H](O)[C@]12C)[C@@]1(C)CC[C@H](O)C(C)(C)[C@@H]1C[C@@H]3O)C(=O)O` (some centres undefined) [Ganoderic Acid G], the “NHEJ repair efficiency (log10)” value in assay [1] stood at 0.055. Further, the “HR repair efficiency (log10)” value in assay [2] stood at 0.106.
On the same counts, the results for `COc1ccc([C@@H]2OC[C@H]3[C@@H]2CO[C@@H]3c2ccc(O[C@@H]3O[C@H](CO)[C@@H](O)[C@H](O)[C@H]3O)c(OC)c2)cc1OC` [Forsythin] are -0.0743 and -0.0814.
As to `O=C(/C=C/c1ccc(O)c(O)c1)O[C@@H](C(=O)O)[C@@H](O)C(=O)O` [Caftaric Acid], the “NHEJ repair efficiency (log10)” value in assay [1] is -0.0695. In assay [2], the “HR repair efficiency (log10)” value is -0.0835.
